High-throughput results deposited in PubChem BioAssay by National Center for Advancing Translational Sciences (NCATS).
ATXN viability: viability counter-screen for ATXN expression inhibitors; S2 cells (HEK-293 line with an ATXN2-luciferase reporter) viability, CellTiter-Fluor protease fluorescence, 24 h; Potency, µM (top dose mostly 56.7 µM), actives largely listed as cytotoxic; hit rate 0.49% among 400,000; also: nearly all actives have a fitted effect of over 40% in size
HT1080-NT tox: kills 2HG-producing HT-1080-NT fibrosarcoma cells. HT-1080-NT fibrosarcoma viability, CellTiter-Glo ATP luminescence, 48 h. AID 686970. Potency, µM (doses to about 46.1 µM), for the others: top-dose activity, negative = less viability, most hits filed as cytotoxic. hit rate 1.6% among 360,000;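 also: NT is the 2HG producing partner of a matched IDH1 knockdown line; 0% = DMSO-treated cells and -100% = media-only wells without cells; nearly all actives have a fitted effect of over 55% in size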
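Luminescent CellTiter-Glo readout after 48 hours of compound exposure at 37 degrees C defined viability of HT-1080-NT cells. Activity was normalized to DMSO wells and cell-free media wells; concentration-response curves were fitted and assigned curve classes.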
KB-3-1 cytotox: kills parental KB-3-1 adenocarcinoma cells. KB-3-1 viability, CellTiter-Glo ATP luminescence, 72 h. Potency, µM (doses to about 46.1 µM), most hits filed as cytotoxic. hit rate 1.4% among 400,000; also: % is scaled to controls: 0 for no effect and ±100 for the full control effect; nearly all actives have a fitted effect of over 60% in size
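Cytotoxicity in the drug-sensitive parental line KB-3-1 was scored as loss of CellTiter-Glo luminescence following 72 h incubation with compound. Values come from curve fitting of normalized concentration-response data.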
ATXN2 expr inh: inhibitors of ATXN2 expression. HEK-293 ATXN2-luciferase reporter, luminescence, 24 h. Potency, µM (highest dose often 57 µM), without a hit: at the highest dose activity change, negative = inhibition, usual class: inhibitors. hit rate 0.72% among 360,000. AID 1745845; also: % is scaled to controls: 0 for no effect and ±100 for the full control effect; nearly all actives have a fitted effect of over 55% in size
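qHTS (up to 57 uM final) was run with 24 h compound exposure of reporter cells at 37 °C. Each well was multiplexed: SteadyGlo luminescence measured ATXN2-luciferase expression after a fluorogenic Gly-Phe-AFC viability readout (25 uM final).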
KB-V1 MDR tox: kills drug-selected multidrug resistant KB-V1 cells | AID 1347076 | hit rate 3.4% among 400,000 | KB-V1 MDR cells viability, CellTiter-Glo, 72 h | Potency, µM (highest dose often 46.1 µM), actives largely listed as cytotoxic; also: % is scaled to controls: 0 for no effect and ±100 for the full control effect; nearly all actives have a fitted effect of over 60% in size
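Compound-treated KB-V1 multidrug-resistant cells, 72 h, 37 degrees C; viability by CellTiter-Glo. Fitted qHTS curves give the values.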
HT1080 IDH1KD tx: toxicity to HT-1080 IDH1 knockdown cells (counter line); HT-1080 IDH1 knockdown viability, ATP luminescence, 48 h; Potency, µM (series often up to 46.1 µM), without a hit: at the highest dose activity, negative = toxicity, most hits filed as cytotoxic; hit rate 2% among 360,000; AID 686971;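 also: 0% = DMSO wells and -100% = cell-free medium wells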
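HT-1080-IDH1KD cells (IDH1 knocked down), 750/well in RPMI with 5% FBS, treated with compound 48 h at 37 degrees C. Viability by CellTiter-Glo luminescence, normalised to DMSO and no-cell wells; concentration-response curves classed.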
Active calls of the source: *; i = inactive; ? = inconclusive; · = not tested or not shown; [ ] = remark or other dose. Hits are enriched below; roughly 6.2% of the tested compounds scored in any of these assays. Calls follow the shape of the dose curve; as a rule, active = well fitted curve in the direction sought with a large enough effect; inconclusive = small, poorly fitted or top-dose-only effect, or another doubt; inactive = no such curve, though single readings can be large; an effect the other way counts as inactive or inconclusive. Potency is read from the fitted curve at half-maximal effect.

SMILES | ATXN viability | HT1080-NT tox | KB-3-1 cytotox | ATXN2 expr inh | KB-V1 MDR tox | HT1080 IDH1KD tx
CCCNC(=O)c1nnsc1S(=O)(=O)c1ccc(Cl)cc1 | ? | 13µM* | ? | 14.5%[11.3 µM] | 23.1µM* | ?
CCOc1nc2c(c(=O)n(C)c(=O)n2C)n1Cc1ccccc1Cl | ? | 2.5% | ? | -24.0% | 4.11µM* | -3.8%
CCCC#Cc1ccc2c(c1)O[C@@H](CN(C)Cc1ccc3c(c1)OCO3)[C@H](C)CN([C@@H](C)CO)S2(=O)=O | ? | ? | 20.6µM* | ? | ? | ?
Cc1ccc(NC(=O)CNCc2ccc(Cl)cc2Cl)cc1S(=O)(=O)N(C)C | ? | -8.4% | ? | -24.5% | 13µM* | -10.1%
Cc1cc(C(=O)NCCN2CCN(c3cccc(Cl)c3)CC2)n(-c2ccccc2)n1 | ? | 8.2µM* | 14.6µM* | -14.3% | i | 16.4µM*
Cc1ccc(NC(=O)c2cc(NC(=O)c3ccco3)ccc2N2CCOCC2)cc1 | i | -2.1% | i | -11.5% | i | -9.7%
O=C(COc1ccccc1)N1CCN(S(=O)(=O)c2ccc(Br)cc2)CC1 | i | 5.3% | i | · | i | 1.1%
Cc1ccc(-c2[nH]c3ccccc3c2C(C[N+](=O)[O-])c2ccco2)cc1 (centres undefined) | i | 16.4µM* | i | 0.0% | 20.6µM* | ?
CN1C(=O)Cc2cc(S(=O)(=O)CCC(=O)N3CCN(c4ccc(Cl)cc4)CC3)ccc21 | ? | · | i | -27.0% | i | ·
Cc1cccc(NC(=O)c2ccc(N3CCCCC3)c([N+](=O)[O-])c2)n1 | i | -9.9% | ? | 23.5% | 5.17µM* | -4.8%
Cc1cc(C(=O)N/N=C/c2cc(Br)ccc2OC(=O)c2ccccc2)n[nH]1 | i | ? | i | 26.7µM* | i | 8.2µM*
C/C(=N\NC(=O)C1CC1)c1ccc(OC(F)F)cc1 | · | 13.3% | ? | 16.7% | 13µM* | 0.5%
Cc1ccc(-c2cn3c(n2)sc2cc(C(=O)NCc4cccs4)ccc23)cc1 | · | · | i | · | i | ·
Cc1ccc(C)c(N2CCN(CCCNC(=O)Cn3cc4c(n3)CCCCC4)CC2)c1 | ? | ? | ? | ? | 20.6µM* | -26.4%
O=[N+]([O-])c1c(Nc2ccccc2O)cc(Cl)c2nonc12 | 12.6µM* | 10.3µM* | ? | 12.6µM* | ? | 5.8µM*
COc1ccc(C(=O)/C=C/C(=O)N(CC(=O)NC2CCCCC2)Cc2ccc(F)cc2)c(O)c1 | · | -19.0% | ? | ? | 16.4µM* | -24.6%
CC(C)c1ccc(S(=O)(=O)c2nnn3c2nc(NCCc2ccccc2)c2sccc23)cc1 | · | · | i | · | ? | ·
Cc1cc(=O)oc2cc(OCC(=O)N3CCOCC3)c(Cl)cc12 | i | 4.7% | i | 4.6% | 9.2µM* | 6.1%
CCCCOc1c(C(=O)c2c(F)cc(C)cc2F)cnc2n[nH]cc12 | · | · | · | 9.68µM* | · | ·
COc1ccc(N2CCN(C(=O)CN3CCSc4ccccc43)CC2)cc1 | i | · | i | -6.6% | ? | ·
Cc1cc(NC(=O)CCCN2C(=O)/C(=C/c3ccccc3Cl)SC2=S)no1 | i | 1.1% | ? | ? | 20.6µM* | -2.4%
CC(=O)c1ccc([N+](C)(C)C)cc1 | · | · | i | · | i | ·
CCc1ccc(NC(=O)c2ccc(S(=O)(=O)NCc3cccnc3)cc2)cc1 | i | -15.9% | i | 0.3% | i | 1.1%
COc1cccc(N2CCN(c3nc(C)c(C)c(=O)[nH]3)CC2)c1 | i | -10.6% | i | -10.3% | i | -23.5%
Fc1ccccc1CCNc1c2c(nc3ncnn13)CCCC2 | i | 0.2% | ? | -26.1% | i | -10.2%
SMILES | ATXN viability | HT1080-NT tox | KB-3-1 cytotox | ATXN2 expr inh | KB-V1 MDR tox | HT1080 IDH1KD tx
Cc1ccc(N=Cc2c(C)[nH]n(-c3ccccc3)c2=O)nc1 | i | -9.1% | i | 7.0% | i | -15.4%
COc1ccc(Cl)cc1NC(=O)CCS(=O)(=O)c1cccc2nonc12 | · | · | i | -12.3% | i | ·
Cc1nn(Cc2ccccc2)c(C)c1NC(=O)CCCn1nc(C)c([N+](=O)[O-])c1C | i | -1.6% | i | 5.1% | 23.1µM* | 0.7%
CCOC(=O)c1cc(-c2ccccc2)n(-c2cccc(C(=O)N(C)c3ccc(C)cc3)c2)c1C | · | · | 16.4µM* | · | ? | ·
Cc1ccccc1-c1nnc(CN2CCN(c3cccc(C)c3C)CC2)o1 | i | · | i | 1.0% | i | ·
OC1(c2ccccc2)CCNCC1 | i | · | · | -7.0% | · | ·
CN(C)CCCNc1ncnc2ccc(-c3ccc4c(c3)OCO4)cc12 | · | · | i | · | i | ·
O=S(=O)(c1ccc(C2CCCCC2)cc1)N1CCN(c2cc(Cl)ccc2Cl)CC1 | i | · | i | 4.8% | i | ·
COC(=O)c1cnc(Nc2nc(C(N)Cc3ccc(OC)cc3)cs2)nc1C(F)(F)F (centres undefined) | ? | 23.1µM* | i | -23.1% | i | ?
COCCN(C)C(=O)c1cnn(-c2nccc(-c3cc(OC)ccc3OC)n2)c1C | i | · | · | · | · | ·
CN(N)c1nc(-c2ccccc2)nnc1C(F)(F)F | i | -1.1% | i | 0.1% | i | 8.1%
COc1cccc(NC(=O)c2ccc(S(=O)(=O)NCc3cccnc3)cc2)c1 | i | -18.9% | i | -8.0% | 18.4µM* | -17.1%
COc1ccccc1Oc1coc2cc(OC(=O)N3CCOCC3)ccc2c1=O | ? | 3.1% | ? | -2.6% | 23.1µM* | 4.1%
COC(=O)c1ccc(Cn2c(=O)cc(C)c3c(C)nn(C)c32)cc1 | i | · | i | -6.6% | i | ·
O=c1cc(N2CCN(c3ccccc3)CC2)[nH]c(=O)n1C1CCCCC1 | i | 2.4% | i | 5.01µM* | i | -4.7%
Cc1nn(C)c2c1c(C(F)(F)F)cc(=O)n2CC(=O)NCCC(C)C | i | · | i | 5.5% | i | ·
COc1cccc(-c2ccc3ncnc(NCc4cccs4)c3c2)c1 | i | · | i | -9.4% | i | ·
CCCCOC(=O)c1ccc(NS(=O)(=O)c2c(C)nc3scc(C)n3c2=O)cc1 | i | · | i | -7.9% | 8.2µM* | ·
N#CC1=C(N)Oc2cc(N)ccc2C1c1cccc(F)c1 (centres undefined) | i | 2.91µM* | 5.17µM* | -14.7% | ? | 2.31µM*
